Shown is part of a subset that was picked to be rich in hits.
Sm TGR inh = qHTS Assay for the Inhibitors of Schistosoma Mansoni Peroxiredoxins | Schistosoma mansoni thioredoxin glutathione reductase (TGR), Q962Y6 | purified TGR, DTNB reduction, TNB absorbance 405 nm | Potency, µM (doses to about 114 µM), most hits filed as inhibitors | actives 3% (n = 360,000) | AID 485364, 2010; also: nearly all actives have a fitted effect of over 60% in size
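First, TGR (20 nM dispensed) and NADPH were mixed with compound. Second, a 15 min room-temperature incubation followed. Third, further NADPH and then DTNB were added to start the reaction. Finally, TNB absorbance was monitored kinetically.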
FBPA Giardia inh = qHTS Assay for Inhibitors of Fructose-1,6-bisphosphate Aldolase from Giardia Lamblia | purified Giardia FBPA | A8B2U2 | actives 0.71% (n = 290,000) | Potency, µM (series often up to 59.6 µM), most hits filed as inhibitors; also: nearly all actives have a fitted effect of over 55% in size
Target sequence (A8B2U2 whole entry, looked up): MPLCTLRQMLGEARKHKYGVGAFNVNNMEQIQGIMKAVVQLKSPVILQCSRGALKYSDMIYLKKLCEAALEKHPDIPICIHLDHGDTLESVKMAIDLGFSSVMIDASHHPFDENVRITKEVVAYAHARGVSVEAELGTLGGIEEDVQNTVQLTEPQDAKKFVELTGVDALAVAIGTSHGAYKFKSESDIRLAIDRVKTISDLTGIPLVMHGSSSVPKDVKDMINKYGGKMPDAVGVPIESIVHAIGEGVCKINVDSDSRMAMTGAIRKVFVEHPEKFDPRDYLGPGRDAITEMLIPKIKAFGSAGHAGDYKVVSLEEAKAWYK
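Giardia FBPA (40 nM reagent) was preincubated 10 min at RT with compound (up to 57.5 uM final), then substrate plus GAPDH/TPI/NAD/arsenate coupling system with diaphorase/resazurin was added; resorufin fluorescence (525/598 nm) was read after 20 min.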
LmPK inhibitor = qHTS Assay for Inhibitors of Leishmania Mexicana Pyruvate Kinase (LmPK); Q27686; purified LmPK, Kinase-Glo ATP luminescence, 1 h; Potency, µM (titrated, usually from 57.5 µM), usual class: inhibitors; actives 0.37% (n = 290,000)
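ATP generated from ADP (0.1 mM) and PEP (0.5 mM) by 0.1 nM LmPK over 1 h at room temperature (pH 7.2 imidazole buffer) was detected by coupled luciferase luminescence. Values were normalized to uninhibited and no-enzyme wells.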
TbPYK inhibitor = qHTS of Trypanosoma Brucei Inhibitors | pyruvate kinase (Trypanosoma brucei), Q57TT1 | TbPYK enzyme, Kinase-Glo Plus ATP luminescence, 45 min | Potency, µM (highest dose often 76.8 µM), actives largely listed as inhibitors | actives 0.12% (n = 410,000); also: nearly all actives have a fitted effect of over 50% in size
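Assay buffer: 50 mM TEA pH 7.2, 100 mM KCl, 10 mM MgCl2, 0.05% BSA, 0.01% Tween-20. Pyruvate kinase from T. brucei plus substrate met compound, then ADP (130 uM final). Luminescence was read post 45 min RT.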
CHX counter = Cycloheximide Counterscreen for Small Molecule Inhibitors of Shiga Toxin | cell reporter, cycloheximide protein synthesis inhibition counterscreen | max response, % | actives 12% (n = 300,000); in the data active = max response mostly above about 13%, no sharp cut-off; inactive = mostly below about 14%; also: read at 38.3 µM for the half of the compounds with a filed dose
Shiga inhibitor = A qHTS for Small Molecule Inhibitors of Shiga Toxin; inhibition, % at 38.7 µM; actives 9.2% (n = 290,000); Vero cells, Shiga toxin protein synthesis inhibition reporter; in the data active = inhibition mostly above about 28%, no sharp cut-off; inactive = mostly below about 43%
Numbers stand for hits; [ ] = another dose, or the depositor's remark. Unless noted, calls follow the shape of the dose curve; as a rule, active = well fitted curve in the direction sought with a large enough effect; inconclusive = small, poorly fitted or top-dose-only effect, or another doubt; inactive = no such curve, though single readings can be large; an effect the other way counts as inactive or inconclusive.

`COC(=O)c1sccc1NC(=O)c1sccc1C` gave Sm TGR inh inactive, FBPA Giardia inh inactive, LmPK inhibitor inactive, TbPYK inhibitor inactive, CHX counter inactive and Shiga inhibitor inactive.
For CC(C)COc1ccc(C(=O)N/N=C/c2ccoc2)cc1 the results were Sm TGR inh inactive, FBPA Giardia inh inactive, LmPK inhibitor inactive, TbPYK inhibitor inactive, CHX counter 27 and Shiga inhibitor 83.
O=C(NC1CCS(=O)(=O)C1)c1ccc(-c2ccc(Br)cc2)o1 (stereo not given) was read as Sm TGR inh inactive[11.4 µM], FBPA Giardia inh inactive, LmPK inhibitor inactive, TbPYK inhibitor inactive, CHX counter 18.9 and Shiga inhibitor inactive.
Cn1c2ccccc2c(=O)c2ccc(Cl)cc21 was read as TbPYK inhibitor inactive.
`O=C(CSCc1ccccc1)Nc1ccc(F)cc1F` gave Sm TGR inh inactive, FBPA Giardia inh inactive, LmPK inhibitor inactive, TbPYK inhibitor inactive, CHX counter 21 and Shiga inhibitor 49.
For Cn1c2ccsc2c2cnn(Cc3ccccc3F)c(=O)c21 the results were CHX counter inactive and Shiga inhibitor inactive.
For O=C(Nc1ccc(OCc2ccccc2)cc1)c1ccccc1 the results were Sm TGR inh inactive, FBPA Giardia inh inactive, LmPK inhibitor inactive, TbPYK inhibitor inactive, CHX counter 14 and Shiga inhibitor inactive.
`CCC1(c2ccccc2)NC(=S)N(c2ccc(C)cc2)N1` (stereo not given) gave Sm TGR inh inactive, FBPA Giardia inh inactive, LmPK inhibitor inactive, TbPYK inhibitor inconclusive, CHX counter 27 and Shiga inhibitor inactive.
For O=C(NCCSc1ccc(Br)cc1)c1ccc2nc[nH]c2c1 the results were Sm TGR inh inactive, LmPK inhibitor inactive, TbPYK inhibitor inactive, CHX counter 21 and Shiga inhibitor inactive.
`COc1ccc(C(=O)Nc2ccc(S(=O)(=O)NCc3ccco3)cc2)cc1OC` gave Sm TGR inh inactive, FBPA Giardia inh inactive, LmPK inhibitor inactive, TbPYK inhibitor inactive, CHX counter inactive and Shiga inhibitor inactive.
For O=C(O)c1cccc(NC(=O)c2ccc(N3C(=O)c4ccc(C(=O)Nc5cccc(C(=O)O)c5)cc4C3=O)cc2)c1 the results were Sm TGR inh inactive, FBPA Giardia inh inactive, LmPK inhibitor inactive, TbPYK inhibitor inactive, CHX counter inactive and Shiga inhibitor inactive.
For CCOc1cc(/C=C/C(=O)c2ccc(C)cc2)ccc1OCC(=O)N(C)C the results were Sm TGR inh inactive, FBPA Giardia inh inactive, LmPK inhibitor inactive, TbPYK inhibitor inactive, CHX counter inactive and Shiga inhibitor inactive.
Screening O=C1NC(O)=NC1(c1ccccc1)c1ccccc1 returned FBPA Giardia inh inactive.
Screening CC(C)(O)[C@H]1Cc2cc3ccc(=O)oc3cc2O1 returned Sm TGR inh inactive, FBPA Giardia inh inactive, LmPK inhibitor inactive, TbPYK inhibitor inactive, CHX counter 39.4 and Shiga inhibitor 81.8.
Screening Nc1ccc(-c2nc3ccccc3s2)cn1 returned Sm TGR inh inactive, FBPA Giardia inh inactive, LmPK inhibitor inactive, TbPYK inhibitor inactive, CHX counter inactive and Shiga inhibitor 103.6.
Screening Cc1ccsc1C(=O)Nc1ccc(C(=O)O)cc1 returned Sm TGR inh inactive, FBPA Giardia inh inactive, LmPK inhibitor 14µM, TbPYK inhibitor inactive, CHX counter inactive and Shiga inhibitor inactive.
O=C1/C(=C/c2ccncc2)SC(=S)N1Nc1ccccc1 was read as Sm TGR inh 3.16µM, FBPA Giardia inh inactive, LmPK inhibitor inactive, TbPYK inhibitor inactive, CHX counter inactive and Shiga inhibitor inactive.
Screening O=[N+]([O-])c1ccc(Cl)c(NC(=S)N2CCCC2)c1 returned Sm TGR inh inactive, FBPA Giardia inh inconclusive, LmPK inhibitor inactive, TbPYK inhibitor inactive, CHX counter 32.6 and Shiga inhibitor 49.7.
`CCOc1ccc(N2C(=O)C(C)CNC2=S)cc1` (stereo not given) gave TbPYK inhibitor inactive.
`Cc1cc(C)n2nc(-c3ccccc3)cc2n1` gave Sm TGR inh inactive, FBPA Giardia inh inactive, LmPK inhibitor inactive, TbPYK inhibitor inactive, CHX counter 57 and Shiga inhibitor 77.
Screening CCN(CC)C(=O)C1=C(C)N(CCCOC)C(=O)C(CC(=O)NCCN2CCOCC2)C1 (stereo not given) returned TbPYK inhibitor inactive.
O=C(COC(=O)c1ccccn1)Nc1nc(-c2cccc([N+](=O)[O-])c2)cs1 was read as Sm TGR inh inactive, FBPA Giardia inh inactive, LmPK inhibitor inactive, TbPYK inhibitor inactive, CHX counter 18 and Shiga inhibitor inactive.

Compound activity: PubChem, National Center for Advancing Translational Sciences (NCATS)
